Data: PubChem BioAssay AID1159580 (chemical genetic matrix, 2015)
Among all 5,500 compounds or so, about 2,000 (36%) were called active. Another 18% or so got no clear call; they are omitted. No stated cut-off is given here; in the data, active means normalized growth mostly below about 0.91 (no sharp cut-off); inconclusive means no clear call, values can overlap the other calls; inactive means mostly above about 0.92. The list shows a part of the results.

Assay: chemical genetic growth profiling, strain panel (AID 1159580);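 further: tested at 20 µM; growth read once vehicle control cultures reached saturation at 30 °C; 1 = growth at the plate median or of vehicle wells; lower values mean less growth of the strain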
Conditions: S. cerevisiae deletion strains, growth OD
[1] = locus YMR307W, strain GAS1, active compounds read low
[2] = locus YNL128W, strain TEP1, active compounds read low
[3] = locus YJL095W, strain BCK1, active compounds read low

Measured: normalized growth

CC(=O)OC1C(=O)C2(C)C(O)CC3OCC3(OC(C)=O)C2C(OC(=O)c2ccccc2)C2(O)CC(OC(=O)C(O)C(NC(=O)c3ccccc3)c3ccccc3)C(C)=C1C2(C)C (stereo not drawn)
inactive: locus YCL061C, strain MRC1 (second series), active compounds read low 0.996 | locus YDR363W, strain ESC2, active compounds read low 0.984 | locus YER002W, strain NOP16, active compounds read low 1 | [1] 0.975 | [2] 1 | locus YNL197C, strain WHI3, active compounds read low 0.981 | locus YNL224C, strain SQS1, active compounds read low 1.03 | locus YPL241C, strain CIN2, active compounds read low 0.995

CC(=O)O[C@H]1C(=O)[C@@]2(C)C([C@H](OC(=O)c3ccccc3)[C@]3(O)C[C@H](O)C(C)=C1C3(C)C)[C@]1(OC(C)=O)CO[C@@H]1C[C@@H]2O (stereo partly drawn)
inactive: locus YAL021C, strain ccr4, active compounds read low 0.974 | locus YAL026C, strain drs2, active compounds read low 0.983 | locus YAL030W, strain snc1, active compounds read low 1 | locus YBL061C, strain skt5, active compounds read low 1.02 | locus YBR009C, strain hhf1, active compounds read low 0.986 | locus YBR023C, strain chs3, active compounds read low 0.998 | locus YBR171W, strain sec66, active compounds read low 1 | locus YBR231C, strain swc5, active compounds read low 1 | locus YBR279W, strain paf1, active compounds read low 0.999 | locus YCL011C, strain gbp2, active compounds read low 1 | locus YCL016C, strain dcc1, active compounds read low 1.01 | locus YCL069W, strain vba3, active compounds read low 0.98 | locus YCR088W, strain abp1, active compounds read low 0.986 | locus YDL005C, strain med2, active compounds read low 1 | locus YDL040C, strain nat1, active compounds read low 0.999 | locus YDR001C, strain nth1, active compounds read low 0.99 | locus YDR069C, strain doa4, active compounds read low 1.02 | locus YDR137W, strain rgp1, active compounds read low 1.05 | locus YDR159W, strain sac3, active compounds read low 1.01 | locus YDR195W, strain ref2 0.946 | locus YDR297W, strain sur2, active compounds read low 0.977 | locus YDR334W, strain swr1, active compounds read low 0.969 | locus YDR335W, strain msn5, active compounds read low 0.993 | locus YDR392W, strain spt3, active compounds read low 0.985 | locus YEL003W, strain gim4, active compounds read low 0.991 | locus YEL037C, strain rad23, active compounds read low 0.983 | locus YEL061C, strain CIN8 (second series), active compounds read low 0.981 | locus YER015W, strain faa2, active compounds read low 1 | locus YER016W, strain bim1, active compounds read low 1.01 | locus YER111C, strain swi4, active compounds read low 1 | locus YER155C, strain BEM2 (second series), active compounds read low 1.01 | locus YFR010W, strain ubp6, active compounds read low 0.985 | locus YGL167C, strain pmr1, active compounds read low 1 | locus YGL173C, strain kem1, active compounds read low 0.998 | locus YGL227W, strain vid30, active compounds read low 0.992 | locus YGL240W, strain doc1, active compounds read low 1 | locus YGL253W, strain hxk2, active compounds read low 0.99 | locus YHR013C, strain ard1, active compounds read low 1 | locus YHR027C, strain rpn1, active compounds read low 1 | locus YHR030C, strain SLT2, active compounds read low 0.988 | locus YHR079C, strain IRE1, active compounds read low 0.995 | locus YHR142W, strain chs7, active compounds read low 0.984 | locus YJL092W, strain hpr5, active compounds read low 0.998 | locus YJL095W, strain BCK1 (second series), active compounds read low 0.995 | [3] 0.995 | locus YJL115W, strain asf1, active compounds read low 0.973 | locus YJL129C, strain trk1, active compounds read low 0.982 | locus YJL154C, strain vps35, active compounds read low 0.98 | locus YJL164C, strain tpk1, active compounds read low 1 | locus YJL166W, strain qcr8, active compounds read low 1 | locus YJR066W, strain TOR1, active compounds read low 0.94 | locus YKL160W, strain elf1, active compounds read low 1.01 | locus YKR026C, strain gcn3, active compounds read low 0.985 | locus YKR091W, strain srl3, active compounds read low 1.01 | locus YLL001W, strain dnm1, active compounds read low 1 | locus YLL026W, active compounds read low 0.999 | locus YLL041C, strain sdh2, active compounds read low 0.985 | locus YLR027C, strain aat2, active compounds read low 0.988 | locus YLR113W, strain HOG1, active compounds read low 1.01 | locus YLR221C, strain rsa3, active compounds read low 0.994 | locus YLR258W, strain gsy2, active compounds read low 0.999 | locus YLR262C, strain YPT6 (second series), active compounds read low 1 | locus YLR320W, strain mms22, active compounds read low 1.01 | locus YLR342W, strain FKS1, active compounds read low 1.01 | locus YLR357W, strain rsc2, active compounds read low 0.968 | locus YLR370C, strain arc18, active compounds read low 0.984 | locus YLR384C, strain iki3, active compounds read low 0.981 | locus YML120C, strain ndi1, active compounds read low 1.01 | locus YMR058W, strain fet3, active compounds read low 0.99 | locus YMR125W, strain sto1, active compounds read low 0.993 | locus YMR129W, active compounds read low 0.988 | locus YMR205C, strain PFK2, active compounds read low 0.989 | locus YMR231W, strain pep5, active compounds read low 1 | locus YNL071W, strain lat1, active compounds read low 0.979 | locus YNL183C, strain NPR1, active compounds read low 0.953 | locus YNL209W, strain ssb2, active compounds read low 0.987 | locus YNL248C, strain rpa49, active compounds read low 0.974 | locus YNL322C, strain KRE1 (second series), active compounds read low 1.01 | locus YNR049C, strain mso1, active compounds read low 1.01 | locus YOR001W, strain rrp6, active compounds read low 0.982 | locus YOR070C, strain gyp1, active compounds read low 0.987 | locus YOR080W, strain dia2, active compounds read low 0.993 | locus YOR083W, strain WHI5, active compounds read low 1.01 | locus YOR106W, strain vam3, active compounds read low 1.01 | locus YOR231W, strain MKK1, active compounds read low 0.973 | locus YOR265W, strain rbl2, active compounds read low 0.969 | locus YOR270C, strain vph1, active compounds read low 0.888 | locus YOR290C, strain snf2, active compounds read low 1.02 | locus YPL051W, strain arl3, active compounds read low 1.01 | locus YPL078C, strain atp4, active compounds read low 0.996 | locus YPL106C, strain sse1, active compounds read low 0.987 | locus YPL240C, strain hsp82, active compounds read low 0.995 | locus YPL256C, strain CLN2, active compounds read low 0.966

C=C(C)/C=C1/C=CC(=O)C(C)=C1
active: locus YBR021W, strain FUR4, active compounds read low 0.466 | locus YCL029C, strain bik1, active compounds read low 0.611 | locus YDL035C, strain GPR1, active compounds read low 0.185 | locus YDL074C, strain BRE1, active compounds read low 0.26 | locus YDL101C, strain DUN1, active compounds read low 0.803 | locus YDL185W, strain tfp1, active compounds read low 0.06 | locus YDL192W, strain arf1, active compounds read low 0.0749 | locus YDR101C, strain arx1, active compounds read low 0.613 | locus YDR162C, strain NBP2, active compounds read low 0.208 | locus YDR318W, strain mcm21, active compounds read low 0.0733 | locus YDR388W, active compounds read low 0.544 | locus YDR502C, strain sam2, active compounds read low 0.0764 | locus YEL061C, strain CIN8, active compounds read low 0.288 | locus YER110C, active compounds read low 0.472 | locus YER155C, strain BEM2, active compounds read low 0.27 | locus YER167W, strain BCK2, active compounds read low 0.151 | locus YGL078C, strain dbp3, active compounds read low 0.0621 | locus YGL086W, strain mad1, active compounds read low 0.0823 | locus YGL248W, strain PDE1, active compounds read low 0.152 | locus YGR078C, strain PAC10, active compounds read low 0.097 | locus YGR135W, strain pre9, active compounds read low 0.129 | locus YGR252W, strain gcn5, active compounds read low 0.264 | locus YHR079C, strain IRE1 (second series), active compounds read low 0.687 | locus YHR094C, strain hxt1, active compounds read low 0.088 | locus YHR129C, strain ARP1, active compounds read low 0.107 | locus YHR200W, strain rpn10, active compounds read low 0.27 | locus YIL066C, strain RNR3, active compounds read low 0.458 | locus YIL073C, strain SPO22, active compounds read low 0.179 | locus YIL125W, strain kgd1, active compounds read low 0.0607 | locus YIR030C, strain dcg1, active compounds read low 0.42 | [3] 0.375 | locus YJL134W, strain LCB3, active compounds read low 0.183 | locus YJL168C, strain set2, active compounds read low 0.203 | locus YJL187C, strain SWE1 (second series), active compounds read low 0.636 | locus YKL068W, active compounds read low 0.0579 | locus YKL085W, strain MDH1 (second series), active compounds read low 0.0777 | locus YKL085W, strain MDH1, active compounds read low 0.0777 | locus YKL190W, strain CNB1, active compounds read low 0.198 | locus YKR001C, strain vps1, active compounds read low 0.0676 | locus YLR039C, strain RIC1, active compounds read low 0.166 | locus YLR058C, strain SHM2, active compounds read low 0.755 | locus YLR102C, strain apc9, active compounds read low 0.0756 | locus YLR262C, strain YPT6, active compounds read low 0.152 | locus YLR268W, strain sec22, active compounds read low 0.076 | locus YLR330W, strain CHS5, active compounds read low 0.0909 | locus YLR371W, strain rom2, active compounds read low 0.0908 | locus YLR418C, strain cdc73, active compounds read low 0.116 | locus YML016C, strain PPZ1, active compounds read low 0.228 | locus YML032C, strain rad52, active compounds read low 0.7 | locus YML124C, strain tub3, active compounds read low 0.174 | locus YMR078C, strain ctf18, active compounds read low 0.0861 | locus YMR223W, strain ubp8, active compounds read low 0.108 | [1] 0.147 | locus YNL067W, strain RPL9B, active compounds read low 0.0907 | [2] 0.229 | locus YNL233W, strain BNI4, active compounds read low 0.188 | locus YNL250W, strain rad50, active compounds read low 0.0988 | locus YNL271C, strain bni1, active compounds read low 0.0645 | locus YNL298W, strain CLA4, active compounds read low 0.06 | locus YNL307C, strain MCK1, active compounds read low 0.0748 | locus YNR052C, strain pop2, active compounds read low 0.748 | locus YOL006C, strain TOP1, active compounds read low 0.202 | locus YOL147C, strain pex11, active compounds read low 0.464 | locus YOR061W, strain CKA2, active compounds read low 0.449 | locus YOR069W, strain VPS5, active compounds read low 0.0688 | locus YOR136W, strain idh2, active compounds read low 0.106 | locus YOR144C, strain elg1, active compounds read low 0.646 | locus YOR184W, strain ser1, active compounds read low 0.0806 | locus YOR316C, strain cot1, active compounds read low 0.0831 | locus YPL055C, strain LGE1, active compounds read low 0.103 | locus YPR119W, strain clb2, active compounds read low 0.0703 | locus YPR141C, strain kar3, active compounds read low 0.0832 | locus YPR163C, strain tif3, active compounds read low 0.0853 | locus YPR167C, strain met16, active compounds read low 0.0692 | strain wtn01, active compounds read low 0.0763
inactive: locus YBR229C, strain ROT2, active compounds read low 0.99 | locus YOL012C, strain htz1 0.247
